According to PubChem BioAssay AID720514 (Broad Institute, 2013):
The campaign covered roughly 2,100 compounds. About 300 (14%) were called active. Another 2% or so got no clear call; they are omitted.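 How the source made its calls: active means every replicate test run called active, with the signal falling and half-maximal concentration within twice the top valid dose; inconclusive means the replicate test runs disagree in their calls; inactive means every test run inactive, including effects in the opposite direction.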 The list is a sample of the results. Entries with a potency or affinity are not part of this list.

Test: inhibitors of PGC1a acetylation in cells, dose response, cell-based, cherry-picked samples (AID 720514);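 further: 0% = neutral control wells and -100% = positive control wells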
Conditions: U2OS PGC1a acetylation, AlphaLISA, overnight; series mostly up to 19.5 µM; activity change, negative = inhibition: at the top concentration

Activity change, negative = inhibition, inactive:
CCC(C)(C)n1nnnc1C(c1ccccc1OC)N1CCSCC1 (centres undefined) 97.3%
CC(NS(=O)(=O)c1ccccc1Cl)C1CC2CCC1C2 (centres undefined) 144%
C/C=C(/C)C(=O)O[C@@H]1c2cc(OC)c(OC)c(OC)c2-c2c(cc3c(c2OC)OCO3)C[C@H](C)[C@]1(C)O 111% [at 5 µM]
O=C(CCc1nc2ccccc2c(=O)[nH]1)Nc1ccc(N2CCCCC2)cc1 77.8%
Cn1ncc(C(=O)Nc2ccc(Cl)cc2)c1C(F)(F)F 17.4%
COc1cccc(N(CC(=O)NCc2cccnc2)S(C)(=O)=O)c1 57.6%
O=C(Cc1ccc(Cl)cc1)c1c[nH]c(C(=O)NCc2cccnc2)c1 94.9%
O=C(CCCc1nc(-c2ccccc2Cl)no1)NCc1cccnc1 124% [at 10 µM]
O=C(NCc1ccccc1)C1Cc2c(-c3ccc(Cl)cc3)ccnc2O1 (centres undefined) 40.4%
O=C(NCc1cccnc1)c1ccc(NC(=O)c2ccc(Br)cc2)cc1 240%
O=C(CCCCCN1C(=O)c2cccc3cccc(c23)C1=O)NCc1cccnc1 237%
CN(C)CC(O)c1ccc(C=Cc2ccc(Cl)cc2)cc1 (centres undefined) 40% [at 5 µM]
CC(=O)Nc1ccc(NC(=O)CN(c2cccc([N+](=O)[O-])c2)S(C)(=O)=O)cc1 251%
COc1ccc(CCn2c(-c3ccc(OC)cc3)nc3c(c(=O)c4ccccc4n3C)c2=O)cc1 44.1% [at 10 µM]
COc1ccccc1/C=C1\SC(=O)N(CCC(=O)NCCCn2ccnc2)C1=O 145% [at 10 µM]
CCN(CC)C(=O)CSc1nnc2nnc3cc(Cl)ccc3n12 43.8%
COC(=O)c1ccc(NC(=O)c2cccnc2)cc1 224% [at 10 µM]
COc1ccccc1NC(=O)c1ccc(NC(=O)CNC(=O)c2ccc(OC)c(OC)c2)cc1 42.6%
COc1ccc(-c2csc3nc(C)nc(N4CCC(C)CC4)c23)cc1OC 76.6%
COc1ccc(Nc2nnc(C)c3ccccc23)cc1 103%
COc1ccc(Nc2nnc(-c3ccc(C(N)=O)cc3)c3ccccc23)cc1 160%
O=C(Cc1ccccc1)Nc1cccc(-c2nc3ncccc3o2)c1 67.1%
CC1CC(NS(=O)(=O)c2cccs2)CC(C)(C)C1 (centres undefined) 194%
COc1ccc(Nc2nc(N)c(C(=O)c3ccc(OC)cc3)s2)cc1 47.2%
Nc1c(C(=O)Nc2ccccc2)sc2ncc([N+](=O)[O-])cc12 63.9%
OC1CCCC1NCc1ccnc2cc(Cl)ccc12 (centres undefined) 217%
Cc1ccc(Nc2nnc(C)c3ccccc23)c(C)c1 71.2%
COc1ccc(OC)c(C(=O)/C=C/c2ccccc2C(F)(F)F)c1 89.2%
C[C@@H]1CN([C@H](C)CO)C(=O)c2c(c3ccccc3n2C)-c2ccccc2CO[C@@H]1CN(C)C(=O)Nc1cccc(C(F)(F)F)c1 80.6%
COc1cc(-c2cnc3c(NC(C)=O)cc(-c4ccccc4CN(C)C)cn23)cc(OC)c1OC 70%
Cn1c(CN2CCCC2)nc2cc(NC(=O)COc3ccc(Cl)cc3)ccc21 35.3%
C=CCS(=O)(=O)c1nc2ccccc2s1 95.6% [at 10 µM]
Cc1cc(C)nc(NC(=O)c2c(-c3ccccc3Cl)noc2C)n1 49.6%
COc1ccc(-c2cc(-c3ccccc3O)[nH]n2)cc1OC 80.7%
COc1cc(-c2nnn(CC#N)n2)ccc1OCc1ccccc1 376%
O=C(C1CCC1)N1CCN(S(=O)(=O)c2ccccc2)CC1 90.3% [at 10 µM]
COc1ccccc1NC(=O)N1C[C@@H]2N[C@H](C1)C2c1ccc(/C=C/c2ccccc2)cc1 (some centres undefined) 42.9% [at 10 µM]
O=C(Nc1ccccc1)C1=C[C@@H](c2ccc(C(F)(F)F)cc2)C[C@@H](OCc2ccc(CO)cc2)O1 107%
COC(=O)C[C@H]1c2cc(C(F)(F)F)ccc2S(=O)(=O)N1Cc1ccc(OC)cc1 62.4%
Cc1nnc(NCc2ccccc2)c2ccccc12 123%
O=C(CC1CC1)N[C@H]1CC[C@H](CCNS(=O)(=O)c2ccc(Cl)cc2)O[C@H]1CO 42.8%
CC(=O)c1cc(-c2ccccc2)n(CCC(=O)NC2CCCCC2)c1C 58.1%
O=C(c1cc(C2CC2)on1)N1CCCC(N2CCN(c3cccc(C(F)(F)F)c3)CC2)C1 (centres undefined) 45.6%
COc1cc2cc(-c3ccc(O)cc3O)nc(C)c2cc1OC 19.4%
Cc1ccc(C(=O)N2CCN(c3ccc(NC(=O)c4ccc(Br)o4)cc3)CC2)cc1 131%
O=C(Cc1ccccc1)N1CCN(c2ccc([N+](=O)[O-])cc2)CC1 148%
O=C(CN1CCC(n2nnc3cc(F)ccc32)CC1)NCc1ccco1 103%
C[C@@H]1CN([C@@H](C)CO)C(=O)c2c(c3ccccc3n2C)-c2ccccc2CO[C@@H]1CN(C)C(=O)Nc1ccc(F)cc1 137%
Cc1cc(C)c2nc(N(CCCN(C)C)C(=O)c3ccc(S(=O)(=O)N4CCCCCC4)cc3)sc2c1 96% [at 10 µM]
CN1c2ccccc2C2(C)CCCC3=Cc4cccc([N+](=O)[O-])c4OC312 (centres undefined) 99.6%
Cc1cccc(C(=O)Nc2ccc(C(=O)/C=C/c3cccnc3)cc2)c1 123% [at 10 µM]
O=C(Cc1ccccc1)Nc1ccc(NC(=O)c2cccs2)cc1 176%
O=C(CS(=O)CC(=O)Nc1cccc2c1CCCC2)Nc1ccc(F)cc1 (centres undefined) 107%
Nc1c(C(=O)Nc2ccccc2)c2nc3ccccc3nc2n1CCCN1CCOCC1 67.9% [at 10 µM]
CNC(=O)c1nnsc1S(=O)c1ccc(Cl)cc1 (centres undefined) 47.6% [at 10 µM]
Clc1ccc(-c2nnc(-c3ccccc3)nc2N2CCSCC2)cc1 44.6%
CC(=O)NC(c1cccc(F)c1)c1nc(-c2cccc(C(C)C)c2)cs1 (centres undefined) 41%
COc1cc2nc(SCc3c(C)noc3C)n(CCC3=CCCCC3)c(=O)c2cc1OC 106%
c1ccc(N2CCN(c3ccccc3)C2c2ccncc2)cc1 55.4%
CCC(CC)C(=O)c1c[nH]c(C(=O)NCc2ccccc2)c1 126%
CCOC(=O)C1CCCN(S(=O)(=O)c2ccc3c(c2)NC(=O)CO3)C1 (centres undefined) 150%
CCOc1ccc2c(c1)C(C)=CC(C)(C)N2S(=O)(=O)c1ccc(C)cc1 41.8% [at 10 µM]
O=C1CC(Sc2nnc(-c3ccccc3O)o2)C(=O)N1c1ccccc1 (centres undefined) 49.7% [at 10 µM]
CCOC(=O)c1[nH]c(C)c(C(=O)Nc2cc(OC)ccc2OC)c1C 50.2%
CC(=O)c1ccc(N2CCN(c3ccc(S(=O)(=O)NCCN(C)C)cc3[N+](=O)[O-])CC2)cc1 79.5%
CC(=O)c1ccc(N2CCN(c3ccc(S(=O)(=O)NCCCN(C)C)cc3[N+](=O)[O-])CC2)cc1 140% [at 10 µM]
Cc1c(C(=O)NCCSCc2c(F)cccc2Cl)cnn1-c1ccc(Cl)cc1 111%
CC1CN(S(=O)(=O)c2ccc(C(=O)NCCCn3ccnc3)cc2)CC(C)O1 (centres undefined) 293%
CCN(CC)CC(=O)N1c2ccccc2CCc2ccc(NC(=O)c3cc(OC)c(OC)c(OC)c3)cc21 49.2%
O=C(c1cccc([N+](=O)[O-])c1)N1CCc2ccccc21 48%
CC(C)(C)c1ccc(NC(=O)N2CCN(c3ccc([N+](=O)[O-])cn3)CC2)cc1 138%
Cc1ccc(S(=O)(=O)Nc2ccc3c(c2)C(=O)N([C@@H](C)CO)C[C@@H](C)[C@H](CN(C)C(=O)Nc2cccc4ccccc24)OCCCC[C@H](C)O3)cc1 58.5%
C[C@@H]1CCCCO[C@@H](CN(C)Cc2ccc(Cl)c(Cl)c2)[C@H](C)CN([C@@H](C)CO)C(=O)c2cc(NC(=O)CCC(F)(F)F)ccc2O1 32.3%
Cc1noc(C)c1S(=O)(=O)Nc1ccc2c(c1)C(=O)N([C@@H](C)CO)C[C@@H](C)[C@@H](CN(C)Cc1ccc3c(c1)OCO3)OCCCC[C@@H](C)O2 52%
Cc1noc(C)c1S(=O)(=O)Nc1ccc2c(c1)C(=O)N([C@H](C)CO)C[C@H](C)[C@H](CN(C)C(=O)c1ccncc1)OCCCC[C@@H](C)O2 23.5%
C[C@@H]1CCCCO[C@@H](CN(C)CC2CC2)[C@H](C)CN([C@H](C)CO)C(=O)c2cc(NS(=O)(=O)c3ccccc3)ccc2O1 39.4%
C[C@@H]1CN([C@H](C)CO)C(=O)c2cc(N(C)C)ccc2O[C@@H](C)CCCCO[C@H]1CN(C)C(=O)Cc1ccccc1 77.6%
CNC[C@H]1OCCCC[C@@H](C)Oc2ccc(NS(=O)(=O)c3ccccc3)cc2C(=O)N([C@H](C)CO)C[C@@H]1C 48.2% [at 21 µM]
O=C(OCc1nc2ccsc2c(=O)[nH]1)c1cccc(S(=O)(=O)N2CCOCC2)c1 5.56%
NCC[C@H]1CC[C@@H](NC(=O)C2CCCCC2)[C@@H](CO)O1 27.4%
O=C(C[C@H]1CC[C@H]2[C@@H](COC[C@@H](O)CN2C(=O)c2cc(Cl)cc(Cl)c2)O1)N1CCc2ccccc2C1 79.8%
COc1ccc(NC(=O)Cn2ncc(Cl)c(Cl)c2=O)cc1S(=O)(=O)N1CCOCC1 67.1% [at 10 µM]
CCc1nnc(NC(=O)Cc2ccc(S(=O)(=O)N3CCCCC3)cc2)s1 44%
N#Cc1ccccc1COC(=O)c1ccc2c(c1)OCCO2 163%
Fc1ccc(-c2nn3c(C4COc5ccccc5O4)nnc3s2)cc1 (centres undefined) 135%
COc1ccc2c(c1)C(C)=CC(C)(C)N2S(=O)(=O)c1ccc(Br)cc1 49.3% [at 10 µM]
OC(COc1ccc(CNCCc2ccc(C(F)(F)F)cc2)cc1)CN1CCCCC1 (centres undefined) 33.5%
CC1(C)CC(=O)C2=C(C1)Nc1ccccc1N1C(=O)c3ccccc3C21 (centres undefined) 65.3%
O=C(NCc1csc(-c2cccs2)n1)c1cccc(Cl)c1 53.2% [at 10 µM]
CN1OC(COC(=O)c2ccccc2)CC1c1ccccc1 (centres undefined) 23.1%
CCC(=O)Nc1ccc(C(=O)Cn2ncc(Cl)c(Cl)c2=O)cc1 69%
O=S(=O)(c1ccccc1)N(CC(F)(F)F)c1ccc(C(O)(C(F)(F)F)C(F)(F)F)cc1 84.8%
COc1ccc(NC(=O)C2(C)Cc3c(-c4cccc(NC(C)=O)c4)ccnc3O2)cc1 (centres undefined) 53.5%
CCOC(=O)C1=CC[C@@H](c2ccccc2)N(S(=O)(=O)c2ccc(C)cc2)[C@H]1c1cccc(OC)c1 58.4%
